According to PubChem BioAssay (NCATS):
Where “and” joins values, the source holds several entries; their conditions need not be identical. Equal entries are not always repeated. Records with an inconclusive call do not appear. Where a call stands in place of a potency, no number is given. Calls of active or inactive are those of the source. Calls come from the whole dose curve.

Assays:
[1] = Cytotoxicity counterscreen for inhibitors of SARS-CoV-2 cell entry (AID 1645845); note: nearly all actives have a fitted effect of over 50% in size
In short: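 ATP-content luminescence (ATPLite 1step, 15 min RT) read after 48 h compound exposure of Expi293F cells stably expressing human ACE2; normalized to cells-only wells and media-only wells.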

[2] = Primary qHTS to identify inhibitors of SARS-CoV-2 cell entry (AID 1645846); details: activity change, negative = inhibition: at 57.1 µM (top of the series) unless noted; note: nearly all actives have a fitted effect of over 45% in size
In short: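 Inhibition of spike-mediated entry was scored in human ACE2-transfected Expi293F cells. Particles were MLV-pseudotyped with Wuhan-Hu-1 S carrying a 19-aa C-terminal deletion; signal was luciferase after two days, scaled between spike PP and fusion-protein-free PP.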
Potency is the fitted concentration of half-maximal effect.

Row | Structure (SMILES) | Potency [1] | Potency [2] | activity change, negative = inhibition [2] | outcome [1]
1 | CCCCCCCCCCCCCCCC(=O)OC(C)C | inactive | inactive |  | 
2 | O=C1[C@@H]2[C@H]3CC[C@H](C3)[C@@H]2C(=O)N1CCCCN1CCN(c2ncccn2)CC1 | inactive |  | -0.993% | 
3 | CC(C)C(=O)c1c(C(C)C)nn2ccccc12 | inactive | inactive |  | 
4 | Nc1ccc(C(=O)Oc2ccccc2)c(O)c1 | inactive | inactive |  | 
5 | COc1cc(OC)c(C(=O)CCCN2CCCC2)c(OC)c1 | inactive |  | -26.6% | 
6 | CCCCCCCCCCCCCCCCO | inactive |  | -7.94% | 
7 | CC(=O)OCC[N+](C)(C)C | inactive |  | 3.83% | 
8 | CN(C)c1ccc2nc3ccc(=[N+](C)C)cc-3sc2c1 | 7.08 µM (active) | 8.91 µM (active) and 7.08 µM (active) |  | 
9 | Nc1nc(-c2ccccc2)c(Br)c(=O)[nH]1 | inactive | inactive |  | 
10 | CCC[C@@H]1C[C@@H](C(=O)N[C@@H]([C@H]2O[C@H](SC)[C@H](O)[C@@H](O)[C@H]2O)[C@@H](C)O)N(C)C1 | inactive | inactive |  | 
11 | CCCC(=O)O[C@]1(C(=O)COC(=O)CC)CC[C@H]2[C@@H]3CCC4=CC(=O)CC[C@]4(C)[C@H]3[C@@H](O)C[C@@]21C | inactive |  | -22.2% [at 27.1 µM] | 
12 | NCCNCCNCCNCCN |  |  | 4.56% [at 11.3 µM] | inactive [at 11.3 µM]
13 | CCCCCCCCCCC[C@@H](C[C@@H]1OC(=O)[C@H]1CCCCCC)OC(=O)[C@H](CC(C)C)NC=O | inactive |  | 0.353% | 
14 | CCn1cc(C(=O)O)c(=O)c2cc(F)c(N3CCNC(C)C3)c(F)c21 (centres undefined) | inactive | inactive |  | 
15 | Cc1ccsc1/C=C/C1=NCCCN1C | inactive |  | -11.3% | 
16 | Cc1onc(-c2ccccc2)c1-c1ccc(S(N)(=O)=O)cc1 | inactive |  | -25.7% and -12.6% | 

Row | Structure (SMILES) | Potency [1] | Potency [2] | activity change, negative = inhibition [2] | outcome [1]
17 | O=C(N[C@H](CO)[C@H](O)c1ccc([N+](=O)[O-])cc1)C(Cl)Cl | inactive |  | 2.2% | 
18 | C/C(=C(\CCO)SS/C(CCO)=C(\C)N(C=O)Cc1cnc(C)nc1N)N(C=O)Cc1cnc(C)nc1N | inactive |  | -31.6% | 
19 | CCCCC(CC)CN1CN(CC(CC)CCCC)CC(C)(N)C1 (centres undefined) | inactive | inactive |  | 
20 | CO[C@@]1(NC(=O)CSCC#N)C(=O)N2C(C(=O)O)=C(CSc3nnnn3C)CS[C@@H]21 | inactive | inactive |  | 
21 | Nc1nc(N)nc(-c2cc(Cl)ccc2Cl)n1 | inactive | inactive |  | 
22 | C=CCc1ccc(O)c(OC)c1 | inactive | inactive |  | 
23 | NS(=O)(=O)c1cc2c(cc1Cl)NC(C(Cl)Cl)NS2(=O)=O (centres undefined) | inactive |  | -2.02% and -6.06% | 
24 | Cn1c(=O)c2[nH]cnc2n(C)c1=O | inactive |  | -18.5% and -12.1% | 
25 | CC(=O)[C@@]1(O)CC[C@H]2[C@@H]3C[C@H](C)C4=CC(=O)C=C[C@]4(C)[C@@]3(F)[C@@H](O)C[C@@]21C | inactive |  | 1.04% | 
26 | Cc1ccc(-c2ncc(Cl)cc2-c2ccc(S(C)(=O)=O)cc2)cn1 | inactive | inactive |  | 
27 | NC(=O)NC(=O)Cc1ccccc1 | inactive | inactive |  | 
28 | CCCCOC(=O)c1ccc(N)cc1 | inactive | inactive |  | 
29 | CCCCCC[C@@H](CCC)C(=O)O | inactive | inactive |  | 
30 | C[N+](C)(C)CCOC(N)=O | inactive | inactive |  | 
31 | NC(=O)c1cc[n+](CC2=C(C(=O)[O-])N3C(=O)[C@@H](NC(=O)Cc4cccs4)[C@H]3SC2)cc1 | inactive | inactive |  | 
32 | O=C(NCCO[N+](=O)[O-])c1cccnc1 | inactive | inactive |  | 
